# The supplement of paper PMC8728848
# The entries come from a sample that favours the strongest signals as a whole.
# B1: Tp0751, 83732 (protein)
# chain: MSYYHHHHHHLESTSLYKKAGFQHGHVPPRRIPPHDTFGALPTAALPSNARDTAAHPSDTADNTSGSSTTTDPRSHGNAPPAPVGGAAQTHTQPPVQTAMRIALWNRATHGEQGALQHLLAGLWIQTEISPNSGDIHPLLFFDREHAEITFSRASVQEIFLVDSAHTHRKTVSFLTRNTAISSIRRRLEVTFESHEVIHVRAVEDVARLKIGSTSMWDGQYTRYHAGPASAPSP
# How the values were obtained:
# Assay in all cases: glycan array binding signal (z-score within array); higher = stronger binding
# Conditions in all cases: glycan notation: IUPAC condensed, linker removed
# Gal3S(b1-4)Glc = target: Gal3S(b1-4)Glc
# In short: (§1)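 Glycan array binding is given as a within-array Z-score, which can be read as non-binding when negative. The arrays, 3228 of them, came from the Consortium for Functional Glycomics database and were retained only where the protein sequence was available. Z-scores were averaged across arrays of the same protein sequence at different concentrations or buffers and across linkers.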
# [1] = target: Gal3S(b1-4)[Fuc(a1-3)]GlcNAc6S
# In short: as §1
# Gal3S6S(b1-4)GlcNAc6S = target: Gal3S6S(b1-4)GlcNAc6S
# In short: as §1
# Gal6S(b1-3)GlcNAc6S = target: Gal6S(b1-3)GlcNAc6S
# In short: as §1
# GalNAc(a1-3)Gal = target: GalNAc(a1-3)Gal
# In short: as §1
# [2] = target: Glc(a1-6)Glc(a1-6)Glc(a1-6)Glc
# In short: as §1
# [3] = target: GlcNAc(a1-4)Gal(b1-4)GlcNAc(b1-3)Gal(b1-4)[Fuc(a1-3)]GlcNAc(b1-3)Gal(b1-4)[Fuc(a1-3)]GlcNAc
# In short: as §1
# [4] = target: GlcNAc(b1-2)Gal(b1-3)GalNAc
# In short: as §1
# [5] = target: GlcNAc(b1-2)[GlcNAc(b1-4)]Man(a1-3)[GlcNAc(b1-4)][GlcNAc(b1-2)[GlcNAc(b1-6)]Man(a1-6)]Man(b1-4)GlcNAc(b1-4)[Fuc(a1-6)]GlcNAc
# In short: as §1
# [6] = target: GlcNAc(b1-2)[GlcNAc(b1-6)]Man(a1-6)[GlcNAc(b1-2)Man(a1-3)]Man(b1-4)GlcNAc(b1-4)[Fuc(a1-6)]GlcNAc
# In short: as §1
# [7] = target: GlcNAc(b1-2)[GlcNAc(b1-6)]Man(a1-6)[GlcNAc(b1-4)][GlcNAc(b1-2)Man(a1-3)]Man(b1-4)GlcNAc(b1-4)GlcNAc
# In short: as §1
# [8] = target: GlcNAc(b1-3)Gal(b1-4)GlcNAc(b1-3)Gal(b1-4)GlcNAc(b1-3)Gal(b1-4)GlcNAc(b1-3)Gal(b1-4)GlcNAc(b1-2)Man(a1-3)[GlcNAc(b1-3)Gal(b1-4)GlcNAc(b1-3)Gal(b1-4)GlcNAc(b1-3)Gal(b1-4)GlcNAc(b1-3)Gal(b1-4)GlcNAc(b1-2)Man(a1-6)]Man(b1-4)GlcNAc(b1-4)[Fuc(a1-6)]GlcNAc
# In short: as §1
# [9] = target: GlcNAc(b1-3)Gal(b1-4)GlcNAc(b1-3)Gal(b1-4)GlcNAc(b1-3)Gal(b1-4)GlcNAc(b1-3)Gal(b1-4)GlcNAc(b1-2)[GlcNAc(b1-3)Gal(b1-4)GlcNAc(b1-3)Gal(b1-4)GlcNAc(b1-3)Gal(b1-4)GlcNAc(b1-3)Gal(b1-4)GlcNAc(b1-6)]Man(a1-6)[GlcNAc(b1-3)Gal(b1-4)GlcNAc(b1-3)Gal(b1-4)GlcNAc(b1-3)Gal(b1-4)GlcNAc(b1-3)Gal(b1-4)GlcNAc(b1-2)Man(a1-3)]Man(b1-4)GlcNAc(b1-4)[Fuc(a1-6)]GlcNAc
# In short: as §1
# [10] = target: GlcNAc(b1-3)Gal(b1-4)GlcNAc(b1-6)[Gal(b1-3)]GalNAc
# In short: as §1
# Man(b1-4)GlcNAc = target: Man(b1-4)GlcNAc
# In short: as §1
# [11] = target: Neu5Ac(a2-3)Gal(b1-3)GlcNAc(b1-3)Gal(b1-4)GlcNAc
# In short: as §1
# [12] = target: Neu5Ac(a2-3)Gal(b1-3)[Fuc(a1-4)]GlcNAc(b1-3)Gal(b1-4)[Fuc(a1-3)]GlcNAc
# In short: as §1
# [13] = target: Neu5Ac(a2-3)Gal(b1-4)GlcNAc(b1-2)Man
# In short: as §1
# [14] = target: Neu5Ac(a2-3)Gal(b1-4)GlcNAc(b1-2)[Neu5Ac(a2-3)Gal(b1-4)GlcNAc(b1-4)]Man(a1-3)[GlcNAc(b1-4)][Neu5Ac(a2-3)Gal(b1-4)GlcNAc(b1-4)Man(a1-6)]Man(b1-4)GlcNAc(b1-4)GlcNAc
# In short: as §1
# [15] = target: Neu5Ac(a2-3)Gal(b1-4)GlcNAc(b1-3)Gal
# In short: as §1
# [16] = target: Neu5Ac(a2-3)Gal(b1-4)GlcNAc(b1-3)Gal(b1-4)GlcNAc(b1-2)Man(a1-3)[Neu5Ac(a2-3)Gal(b1-4)GlcNAc(b1-3)Gal(b1-4)GlcNAc(b1-2)Man(a1-6)]Man(b1-4)GlcNAc(b1-4)GlcNAc
# In short: as §1
# [17] = target: Neu5Ac(a2-3)Gal(b1-4)GlcNAc(b1-3)[Neu5Ac(a2-3)Gal(b1-4)GlcNAc(b1-6)]GalNAc
# In short: as §1
# [18] = target: Neu5Ac(a2-3)[GalNAc(b1-4)]Gal(b1-4)GlcNAc
# In short: as §1
# [19] = target: Neu5Ac(a2-3)[GalNAc(b1-4)]Gal(b1-4)GlcNAc(b1-3)GalNAc
# In short: as §1
# [20] = target: Neu5Ac(a2-6)Gal(b1-4)GlcNAc(b1-2)Man(a1-6)[Gal(b1-4)GlcNAc(b1-2)Man(a1-3)]Man(b1-4)GlcNAc(b1-4)GlcNAc
# In short: as §1
# [21] = target: Neu5Ac(a2-8)Neu5Ac(a2-3)[GalNAc(b1-4)]Gal(b1-4)Glc
# In short: as §1
# [22] = target: Neu5Ac9Ac(a2-6)Gal(b1-4)GlcNAc
# In short: as §1
# [23] = target: Neu5Gc(a2-3)Gal(b1-3)GlcNAc
# In short: as §1
binder,measurement,setting,value
B1,glycan array binding signal (z-score),Gal3S(b1-4)Glc,5.83
same,glycan array binding signal (z-score),[1],1.94
same,glycan array binding signal (z-score),Gal3S6S(b1-4)GlcNAc6S,2.54
same,glycan array binding signal (z-score),Gal6S(b1-3)GlcNAc6S,2.18
same,glycan array binding signal (z-score),GalNAc(a1-3)Gal,-0.699
same,glycan array binding signal (z-score),[2],1.24
same,glycan array binding signal (z-score),[3],1.63
same,glycan array binding signal (z-score),[4],-0.378
same,glycan array binding signal (z-score),[5],-0.299
same,glycan array binding signal (z-score),[6],0.781
same,glycan array binding signal (z-score),[7],-0.584
same,glycan array binding signal (z-score),[8],-0.326
same,glycan array binding signal (z-score),[9],-0.088
same,glycan array binding signal (z-score),[10],-0.81
same,glycan array binding signal (z-score),Man(b1-4)GlcNAc,-0.599
same,glycan array binding signal (z-score),[11],0.058
same,glycan array binding signal (z-score),[12],0.658
same,glycan array binding signal (z-score),[13],6.75
same,glycan array binding signal (z-score),[14],-0.386
same,glycan array binding signal (z-score),[15],-0.332
same,glycan array binding signal (z-score),[16],0.542
same,glycan array binding signal (z-score),[17],-0.246
same,glycan array binding signal (z-score),[18],-0.76
same,glycan array binding signal (z-score),[19],0.098
same,glycan array binding signal (z-score),[20],-0.478
same,glycan array binding signal (z-score),[21],-0.022
same,glycan array binding signal (z-score),[22],-0.145
same,glycan array binding signal (z-score),[23],0.052
